Source: PubChem BioAssay
Hits are enriched below; roughly 1.8% of the tested compounds scored in any of these assays.
LYPLA1 inh – LYPLA1 (human) inhibition in PME1 counter-screen; 320,000 compounds, 0.16% hits; O75608; recombinant LYPLA1, FP-Rh probe fluorescence polarization; inhibition, % at 5.9 µM;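 active = inhibition above the mean of all tested compounds plus 3 SD, set per campaign, cut at about 14% in these data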;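 also: inhibitors block serine hydrolase probe labeling of LYPLA1 so polarization falls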
Target sequence (O75608 whole entry, looked up): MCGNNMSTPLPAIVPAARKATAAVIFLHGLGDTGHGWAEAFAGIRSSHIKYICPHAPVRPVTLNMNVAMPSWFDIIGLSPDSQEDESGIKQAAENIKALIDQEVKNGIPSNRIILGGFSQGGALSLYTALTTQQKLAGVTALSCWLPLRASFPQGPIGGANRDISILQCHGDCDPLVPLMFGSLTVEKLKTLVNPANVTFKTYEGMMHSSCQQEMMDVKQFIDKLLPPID
GSTO1 inh – blocks human GSTO1 in RBBP9 counter-screen. P78417. recombinant GSTO1, activity-based probe fluorescence polarization. inhibition, % at 5.96 µM. 300,000 compounds, 1.1% hits. AID 1974;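 active = inhibition above the campaign mean inhibition plus 3 SD, cut at about 35% in these data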
Target sequence (P78417 whole entry, looked up): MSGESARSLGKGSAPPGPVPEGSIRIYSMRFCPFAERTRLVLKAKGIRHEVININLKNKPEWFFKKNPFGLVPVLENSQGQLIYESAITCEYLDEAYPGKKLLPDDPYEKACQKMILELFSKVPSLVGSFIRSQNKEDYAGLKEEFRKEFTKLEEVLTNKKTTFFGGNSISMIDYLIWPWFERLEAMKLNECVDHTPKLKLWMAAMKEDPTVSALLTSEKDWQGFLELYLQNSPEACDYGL
Fam108B inh – counter-screen for RBBP9 inhibitors: inhibitors of mouse Fam108B; inhibition, % at 9.51 µM; 300,000 compounds, 0.33% hits; recombinant Fam108B, FP-Rh probe fluorescence polarization;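 active = inhibition above the screen mean inhibition plus 3 SD, computed separately per campaign, cut at about 18% in these data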;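 also: inhibitors lower polarization as less probe binds the enzyme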
PME-1 primary – PME-1 (human) inhibition. Q9Y570. recombinant PME-1, FP-Rh probe fluorescence polarization. inhibition, % at 5.9 µM. 320,000 compounds, 0.53% hits. AID 2130;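 active = inhibition above the campaign mean of all compounds plus 3 SD, cut at about 26% in these data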;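 also: competitive labeling of PME-1 active site by serine hydrolase directed probe; inhibitors block probe labeling so polarization falls and inhibition rises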
LYPLA2 counter – blocks human lysophospholipase 2, a PME1 counter-screen. recombinant LYPLA2, FP-Rh probe fluorescence polarization. inhibition, % at 5.9 µM. 320,000 compounds, 0.38% hits;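 active = inhibition above the screen-wide mean plus 3 SD, limit set per campaign, cut at about 26% in these data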
PAD4 inh – blocks human protein arginine deiminase 4; AID 485272; Q9UM07; recombinant PAD4, RCA probe fluorescence polarization; 330,000 compounds, 0.41% hits; inhibition, % at 6.36 µM;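 active = percent inhibition above a cutoff equal to the mean of all tested compounds plus 3 SD, cut at about 15% in these data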
Of the large screens only hits and unclear results are named; the others gave an inactive call.

N#Cc1c(N)n(CCOC(=O)c2cccc([N+](=O)[O-])c2)c2nc3ccccc3nc12	PME-1 primary 31
C[C@H]1COC2=C1C(=O)C(=O)c1c2ccc2c1CCCC2(C)C	GSTO1 inh 68, LYPLA2 counter 48
Cc1ccccc1CN(c1ccc(C(=O)N/N=C/c2ccc(OCC(N)=O)cc2)cc1)S(C)(=O)=O	none
CC(C)CCNC(=O)C1(c2cccs2)CCOCC1	none
CCOc1ccccc1NC(=O)CC1Nc2cc(C)c(C)cc2NC1=O (stereo not given)	PME-1 primary 35
O=C(O)c1ccc(C(=O)C(=O)c2ccccc2)cc1	none
CCCN(CC(=O)Nc1ccccc1C)C(=O)c1sc2ccccc2c1Cl	none (no result: GSTO1 inh, Fam108B inh)
Cc1ccc2[nH]c3c(c2c1)CCCC3C(N)=O (stereo not given)	none
Cc1ccccc1C(=O)NC(=S)Nc1ccc(Cc2ccncc2)cc1	none
Oc1ccc(Cl)cc1C1=Nc2ccccc2N=C(c2ccco2)C1	none
O=C(CCl)NCc1cc(-c2ccc(Cl)cc2)no1	GSTO1 inh 89
CCOc1ccc(N2C(=O)CS/C2=C(\C(Cl)=C(Cl)Cl)[N+](=O)[O-])cc1	GSTO1 inh 51
COc1cc2cc3c(N)c(C(=O)NCc4ccco4)sc3nc2cc1OC	PME-1 primary 47
COc1cc(/C=N/NC(=O)[C@H](Cc2c[nH]c3ccccc23)NC(=O)OCC(C)C)cc([N+](=O)[O-])c1O	PME-1 primary 30
O=C(O)c1ccc(N/N=C/c2ccc(-c3ccc(Br)cc3)o2)cc1	PME-1 primary 32.9
Cn1c(/C=N/Nc2nc3ccccc3[nH]2)nc2ccccc21	PME-1 primary 47.8
CCCOc1ccc(/C=N/NC(=S)Nc2ccccc2[N+](=O)[O-])c(O)c1	PME-1 primary 30
N#C/C(=C\Nc1ccc2cn[nH]c2c1)c1nc(-c2ccc(Cl)cc2)cs1	none
O=C(c1ccco1)c1coc2c1cc(O)c1ccccc12	GSTO1 inh 43.2
Nc1nc2ccccc2n1/N=C/c1ccc2c(c1)OCO2	none
COc1ccccc1NC(=O)COC(=O)C1CC2CCCC(C1)C2=O (stereo not given)	none (no result: LYPLA1 inh, GSTO1 inh, Fam108B inh, PME-1 primary, LYPLA2 counter)
O=C(CCl)Nc1c(C(=O)Nc2ccc3c(c2)OCCO3)oc2ccccc12	GSTO1 inh 36
Cc1ccc(-c2[nH]nc3c2C(c2ccoc2)C(C#N)=C(N)O3)cc1C (stereo not given)	GSTO1 inh 44
Cc1oc2ccc(Br)cc2c(=O)c1-c1nn[nH]n1	none
CN(CC(=O)Nc1ccc(Cl)c(C(F)(F)F)c1)C(=O)Cc1ccsc1	none
Cc1cc2c(=O)oc(-c3ccc(Br)cc3)nc2s1	none
N#Cc1ccc(S(=O)(=O)N2CCC(C(=O)N3CCN(Cc4ccc5c(c4)OCO5)CC3)CC2)cc1	none (no result: GSTO1 inh, Fam108B inh)
Cc1nc(C(=O)NC2CC2)sc1C1(C)CC(c2cccc([N+](=O)[O-])c2)=NO1 (stereo not given)	none
CCOC(=O)N1CCN(C(=O)CCCn2c(=O)[nH]c3ccccc3c2=O)CC1	none
O=C(CCS(=O)(=O)c1ccc(Br)s1)N1CCc2ccccc21	GSTO1 inh 36
O=C1/C(=C\c2ccco2)SC(=S)N1C1CCCCC1	none
Cc1ccc2c(-c3csc(N)n3)c[nH]c2c1	PME-1 primary 51.4
Cc1cc(N(C)C)ccc1N=Nc1ccc2ncccc2c1	PME-1 primary 32
Cc1cccc(-n2c3nc(=O)[nH]c(=O)c-3cc3cc([N+](=O)[O-])ccc32)c1	PME-1 primary 31
Nc1[nH]n(-c2ccccc2)c(=O)c1N=Nc1ccc2c(c1)OCO2	PME-1 primary 33.1
Cc1ccc(Cl)cc1N1CCN(C(=O)CSc2nnc3n2C(C)(C)Cc2ccccc2-3)CC1	none
COc1ccc(S(=O)(=O)N/N=c2\oc3c(OC)cccc3cc2S(=O)(=O)c2ccc(C)cc2)cc1OC	none
C=CC[C@@H](Cc1ccc(F)cc1)C(=O)OC[C@@H]1CCCN1C(=O)[C@H](CC=C)CC(=O)N(CCO)Cc1ccccc1	none (no result: LYPLA1 inh, GSTO1 inh, Fam108B inh, PME-1 primary, LYPLA2 counter)
O=C(Cn1nnc2ccccc2c1=O)NCC1CCC(C(=O)O)CC1 (stereo not given)	none
CCC(=O)N1CCN(C(=O)CC)C1c1ccccc1	none
O=C(NCc1ccccc1)C1=C[C@@H](c2ccc(Br)cc2)C[C@@H](OCCCCO)O1	none
N#CC1=C(N)C(C#N)(C#N)C(c2ccncc2)C2CN(C(=O)OCc3ccccc3)CC=C12 (stereo not given)	PME-1 primary 31
C/C(=N/Nc1nc(-c2ccccc2F)nc2ccccc12)c1ccccc1O	PME-1 primary 26
COc1ccc(C(=O)COc2nc(C)cc(C)c2C#N)cc1	none
CC(c1ccccc1)n1c(N2CCN(C)CC2)nc2c1c(=O)[nH]c(=O)n2C (stereo not given)	none
COC(=O)CC1C(=O)NCCN1C(=O)c1cc([N+](=O)[O-])ccc1Cl (stereo not given)	none
Cc1ccc2nc3sc(C(=O)NCc4ccco4)c(N)c3cc2c1	none
CCOc1cc(/C=N\Nc2nc(Nc3ccccc3)nc(N3CCOCC3)n2)ccc1OC(=O)c1ccco1	none
CN(C)S(=O)(=O)c1cccc(NC(=S)NNC(=O)c2cc3ccccc3cc2O)c1	PME-1 primary 27 (no result: GSTO1 inh, Fam108B inh)
COc1ccc(N(CC(O)CN2CCOCC2)S(=O)(=O)c2ccc(C)cc2)cc1 (stereo not given)	none
CC(=O)Nc1ccc(S(=O)(=O)NCCSCc2ccccc2Cl)cc1	GSTO1 inh 53.9
Nc1c(C(=O)Nc2ccccc2)sc2nc(-c3ccco3)ccc12	PME-1 primary 56
O=C(NCc1ccc(Cl)cc1Cl)C1CC(=O)N(Cc2ccccc2)C1 (stereo not given)	none
Cc1cccc2cc(/C=N/Nc3ccc(C(=O)O)cc3)c(Cl)nc12	PME-1 primary 36
CC(=O)c1coc2c1cc(O)c1ccccc12	none
O=c1c2ccccc2nc(/C=C/c2c[nH]c3ccccc23)n1CCO	PME-1 primary 47.0
Oc1ccc(/C=N/N2CCN(C3c4ccccc4-c4ccccc43)CC2)cc1O	GSTO1 inh 44
COC(=O)CCC(=O)OC1(C)C(=O)C=C2C=C(C3CC3)N(C(CO)CO)C=C2C1=O (stereo not given)	none
O=C(c1ccoc1)N1CCCC(N2CCN(c3cccc(C(F)(F)F)c3)CC2)C1 (stereo not given)	none
COc1ccc2c(c1)CCc1c(C(=O)N3CCOCC3)noc1-2	none
COc1ccc(-c2cc(C(=O)N3CCCC3)no2)cc1OC	none
CCOC(=O)C1(Cc2ccc(Cl)cc2)CCN(C(=O)C2CCCO2)CC1 (stereo not given)	none
Cc1cc(Br)ccc1N=C1NC(=O)CS1	PME-1 primary 60
O=C(CCl)N=c1sccn1Cc1ccccc1Cl	GSTO1 inh 102
O=C1C=C(O)c2c(O)cc(O)c(O)c2C1=O	GSTO1 inh 73
COc1ccc(Cn2c(N)c(C#N)c3nc4ccccc4nc32)cc1	GSTO1 inh 39
CCOC(=O)c1c2c(n(C)c1C)C(=O)C(=O)c1ccc(Br)cc1-2	GSTO1 inh 72.0
